Measurements as given in PubChem BioAssay AID686978 (National Center for Advancing Translational Sciences (NCATS), 2013).
Out of some 420,000 compounds screened, about 64,000 (15%) were called active. Inconclusive results (about 27%) are left out. A selection follows. Unmarked numbers belong to inactive results. Calls follow the shape of the dose curve; as a rule, active = well fitted inhibition curve with a large enough effect; inconclusive = small, poorly fitted or top-dose-only effect; inactive = flat fitted curve, though single readings scatter.

assay: qHTS for Inhibitors of human tyrosyl-DNA phosphodiesterase 1 (TDP1): qHTS in cells in absence of CPT; details: DT40 Tdp1-/- hTDP1 cells, no CPT, ATP luminescence, 48 h; activity change, negative = growth inhibition: at 46.2 µM (top of the series); also: nearly all actives have a fitted effect of over 55% in size
From the text: Human tyrosyl-DNA phosphodiesterase 1 (TDP1) is a novel repair gene, and we propose to use it as a new target for anticancer drug development. TDP1 is not an essential protein, but under treatment with topoisomerase I poison (camptothecin: CPT), TDP1 works as a critical factor for cell survival. To directly identify novel TDP1 inhibitors active in a cellular environment, we have knocked-out the Tdp1 gene in chicken DT40 cells (Tdp1-/-) and generated a complemented counterpart cells that contains a stable transfection of the human TDP1 gene (Tdp1-/-;hTDP1 cells). For the primary screen, Tdp1-/-;hTDP1 cells will be exposed to small molecules in the presence or absence of CPT, and their growth kinetics will be evaluated after 48 hours by measuring ATP activity. […] The hit compounds will then be evaluated in the presence or absence of CPT using Tdp1-/- cells. […] In tertiary assays, biochemical gel-based assays will be used to assess whether the hit compounds specifically target TDP1.
To this end, we have screened this cell line against the MLSMR in two primary screens. In one screen we add CPT and in the other we screen in the absence of CPT; this AID represents the screen where CPT was absent.
NIH Chemical Genomics Center [NCGC]
NIH Molecular Libraries Probe Centers Network [MLPCN]
Assay Submitter (PI): Yves Pommier, NCI
DT40-hTDP1 cells without 20 nM Camptothecin (add 20 microL of DMSO in 1 L of cell culture medium) were dispensed at 400 cells/5microL/well in tissue culture treated 1536-well white wall/solid bottom assay plates (Greiner Bio-One North America, NC, U.S.A.) using a Multidrop Combi 8 channel dispenser (Thermo Fisher, Waltham, MA, USA). 23 nL compounds and controls were transferred using the pin tool (Kalypsys, San Diego, CA, USA) to the assay plates. The assay plates were then incubated at 37 masculineC for a minimum 48 hr. Three microL of Cell Titer Glo solution was added to the plates and incubated at RT in dark for 30 min. Luminescence was read using ViewLux (Perkin Elmer) with 1 sec exposure slow speed, high gain and 2x binning.
% is scaled to controls: 0 for no effect and ±100 for the full control effect; potency is read from the fitted curve at half-maximal effect.

Structure (SMILES)	activity change, negative = growth inhibition	Potency
O=[N+]([O-])c1cccc(Nc2c3ccccc3nc3ccccc23)c1		16.4 µM (active)
CCOC(=O)c1[nH]c2ccccc2c1N=C(C)N(CC)CC	-10.8%	
Cc1ccccc1-c1nc2cc(NC(=O)c3cccc(OCCC(C)C)c3)ccc2o1		5.17 µM (active)
O=C(COC(=O)c1ccncc1)c1ccccc1	-1.61%	
CN(C(=O)c1cccc(OC2CCN(S(=O)(=O)N(C)C)CC2)c1)C1CCOC1 (stereo not drawn)	25.1%	
O=C(NCc1ccccc1Cl)C1CCCO1 (stereo not drawn)	7.89%	
Cc1ccc(C)c(N2CCN(C(=O)CCCCCn3c(=S)[nH]c4ccc(N5CCOCC5)cc4c3=O)CC2)c1		2.91 µM (active)
CCOc1ncccc1C(=O)OCC(=O)N1c2ccccc2CC1C (stereo not drawn)	-1.22%	
Cc1ccc(NC(=O)[C@H](Cc2ccccc2)NC(=O)CC[C@H]2O[C@@H](n3ccc(=O)[nH]c3=O)[C@H](O)[C@@H]2O)cc1C		inactive
Cc1cc(C)cc(NC(=O)CSc2ccccc2)c1	-21.9%	
CCOc1cccc(NC(=O)CC#N)c1		inactive
Cc1nn(-c2ccccc2)c(=O)c2noc(C)c12	-18.1%	
CC[C@]12c3[nH]c4cc(CCC(=O)N(C)C)ccc4c3CCN1C(=O)[C@@H](CC(=O)NCCCn1ccnc1)C[C@@H]2C(=O)N1CCN(C(=O)C2CC2)CC1	0.652%	
C[C@@H]1CN([C@@H](C)CO)C(=O)c2cc(NC(=O)C3CC3)ccc2O[C@H]1CN(C)C	-12.9%	
COC1=CC(=O)OC(C)(c2ccccc2)C1 (stereo not drawn)	-8.45%	
CC(C(=O)Nc1ccccc1-c1ccccc1)N1CCOCC1 (stereo not drawn)	-21.9%	
N#Cc1ccccc1NC(=O)c1ccc2c(c1)OCO2	-7.95%	
Cc1ccc(S(=O)(=O)N2[C@@H](Cc3ccccc3)CO[C@H]2CC(=O)OCc2ccccc2)cc1		23.1 µM (active)
COc1cccc(CSc2nc3nc(C)cc(C)n3n2)c1	-1.82%	
CCN(CC(=O)Nc1ccc2c(c1)OCO2)S(=O)(=O)c1ccccc1	1.23%	
CO/N=C(\C(=O)N[C@@H]1C(=O)N2C(C(=O)O)=C(C[N+]3(C)CCCC3)CS[C@H]12)c1csc(N)n1	-2.94%	
CCCCN(CC)CCNC(=O)c1[nH]c(C)c(C(C)=O)c1C	1.12%	
C[C@H](NC(=O)OC(C)(C)C)c1nnc(SCC(=O)Nc2ccc(Br)cc2)o1	-16.3%	
O=C(O)CSc1nccc2ccccc12	-14.4%	
Cc1ccc2c(c1)C1CN(C)CCC1N2C(=O)c1ccccc1NS(=O)(=O)c1ccc(F)cc1C (stereo not drawn)	-20.2%	
CN(C)/C=C/C(=O)c1ccccc1F	2.39%	
O=[N+]([O-])c1ccc(C=Nc2ccc(Cl)cc2Cl)s1		13 µM (active)

Structure (SMILES)	activity change, negative = growth inhibition	Potency
Cc1ccc(C)c(S(=O)(=O)n2nc(C)c(S(=O)(=O)N3CCC(C)CC3)c2C)c1	-22.5%	
COc1ccc(N(CCC#N)S(=O)(=O)c2ccc(Cl)cc2)cc1	-15.6%	
CC(NC(=O)COc1cccnc1[N+](=O)[O-])c1ccc(Cl)cc1Cl (stereo not drawn)	-2.29%	
Cc1cccc(NS(=O)(=O)c2ccc([N+](=O)[O-])cc2)n1	-3.46%	
O=C1C(Cl)=C(Oc2ccccc2)C(=O)c2ccccc21		0.259 µM (active)
O=C1[C@@H](c2ccccc2)[C@@H](c2ccccc2)N1c1cccnc1		8.2 µM (active)
Cc1ccc(/C=N/NC(=O)C(NC(=O)c2ccccc2)c2n[nH]c(=O)c3ccccc23)cc1 (stereo not drawn)	-9.86%	
C1=C(N2CCOCC2)/C(=C/c2nc3ccccc3[nH]2)CC1		23.1 µM (active)
CCCCn1c(N)c(N(CCOC)C(=O)COc2c(C)cccc2C)c(=O)[nH]c1=O	-10.6%	
CCc1c(O)cc2n(c1=O)-c1ccccc1C2(C)C	-23.2%	
COc1ccc(Cc2nnc(NC(=O)Cc3cccs3)s2)cc1	-1.02%	
COc1ccc([N+](=O)[O-])cc1NCC(=O)c1ccc(C)cc1	-24.8%	
CCCn1c(=N)n(CC(=O)c2ccc(Cl)c(Cl)c2)c2ccccc21		11.6 µM (active)
COc1ccccc1C(=O)Nc1cccc(C(=O)N2CCOCC2)c1	3.1%	
CCOC(=O)N1CCN(C(=O)c2ccccc2SCC(=O)NCC2CCCCC2)CC1	-22.5%	
Cn1c(SCC(=O)N2CCCC2)nnc1-c1ccc2c(c1)OCO2	18.9%	
Cc1cccc(NC(=O)NC2(C)CCS(=O)(=O)C2)c1 (stereo not drawn)	22.1%	
Cc1cccc(C2c3c(n(C)c(=O)n(C)c3=O)N=C3c4ccccc4C(=O)C32)c1 (stereo not drawn)	-57.1%	
O=C(NNS(=O)(=O)c1ccccc1C(F)(F)F)c1cc2ncc(C(F)(F)F)cc2s1	-18.1%	
CCN(C(=O)COC(=O)c1ccccc1O)c1cccc2ccccc12	-23%	
Cc1cc(Oc2ccc(Cl)cc2)nc(SCC(=O)c2ccccc2)n1		23.1 µM (active)
O=C(CCc1ccccc1)NNc1ccc(F)cc1	-26.9%	
COc1ccccc1C1C2=C(COC2=O)Nc2cc3c(cc21)OCO3 (stereo not drawn)	8.9%	
O=C(CCn1c(=S)[nH]c2ccccc2c1=O)NCCCN1CCCC1=O	-4.12%	
CCC1CCCCN1CCCNC(=O)Cn1nc(-c2ccccc2)ccc1=O (stereo not drawn)		0.0103 µM (active)
Cc1ccc2cccc(O)c2[n+]1[O-]	-8.39%	
